Measured values from PubChem BioAssay AID977607 (Broad Institute, 2014).
Screen size: about 1,500 compounds; about 460 (31%) were called active. Another 1% or so got no clear call; they are omitted.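 Rule for the calls: active = curve reaches 40% activation over neutral controls at an AC40 no higher than the top valid tested concentration; inconclusive = no clear call, values can overlap the other calls; inactive = signal moving opposite to the expected increase, and the rest.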 The list is a sample of the results. Entries with a potency or affinity are not part of this list.

Assay: GLuc-reported insulin release enhancers, glucose-stimulated beta cells – cell-based, INS-1E, Gaussia luciferase, luminescence, cherry-pick, set 2, dose response (AID 977607);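 note: 0% = median of the plate neutral control wells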
Details: INS-1E GLuc insulin secretion reporter, 2-3 h, stronger effect = higher value; at 35 µM, 100% = signal doubled over neutral wells unless noted

Max activation, inactive:
CCOc1ccc2oc(=O)cc(CN3CCOCC3)c2c1 12.7%
Cc1ccccc1-n1nc2c(c1NC(=O)c1cc3ccccc3oc1=O)CS(=O)(=O)C2 24.5% [at 3.8 µM, 100% = signal doubled over neutral wells]
CC(C)CC(=O)Nc1c2c(nn1-c1ccc(F)cc1)CS(=O)(=O)C2 -20.4% [at 1.2 µM, 100% = signal doubled over neutral wells]
c1ccc(CNc2nc(Oc3ccncc3)c3sccc3n2)cc1 13.8% [at 11 µM, 100% = signal doubled over neutral wells]
Cc1cc(Cl)ccc1-c1nc(NCc2ccccc2)nc2ccsc12 -22.5% [at 11 µM, 100% = signal doubled over neutral wells]
C[C@@H]1CN([C@H](C)CO)C(=O)CCCn2cc(nn2)CO[C@H]1CN(C)S(=O)(=O)c1cccs1 -22.5% [at 11 µM, 100% = signal doubled over neutral wells]
C[C@@H]1CC2=C(C(=O)OC(C)(C)O2)[C@H](c2ccc(F)cc2)O1 -20.8% [at 0.015 µM, 100% = signal doubled over neutral wells]
NC(=O)c1ccsc1NC(=O)COC(=O)CNC(=O)c1ccc(Cl)cc1 -11.2% [at 0.005 µM, 100% = signal doubled over neutral wells]
CC1(C(=O)NCc2ccccc2)CN(S(C)(=O)=O)CC(=O)N1C1CC1 (configuration not stated) -10.6% [at 11 µM, 100% = signal doubled over neutral wells]
CCN(CCC(=O)O)c1ccccc1 -16.1% [at 0.135 µM, 100% = signal doubled over neutral wells]
O=C(Cn1cc(C(F)(F)F)ccc1=O)NCC1CCCO1 (configuration not stated) -21% [at 0.015 µM, 100% = signal doubled over neutral wells]
CC1=NS(=O)(=O)NC(C)(C)C1 51.2% [at 0.42 µM, 100% = signal doubled over neutral wells]
CCc1ccc(OCC(=O)NC(=S)Nc2ccc(C)cc2C)c(Br)c1 -19.5% [at 0.046 µM, 100% = signal doubled over neutral wells]
COc1ccc(CCNC(=O)COC(=O)c2cncc(Br)c2)cc1OC -19.1%
COCCN(CCOC)Cc1cc(=O)oc2cc(OC)c(Cl)cc12 13.5% [at 11 µM, 100% = signal doubled over neutral wells]
O=C(COC(=O)C1CCC1)NC(=O)c1ccccc1 -14.8% [at 11 µM, 100% = signal doubled over neutral wells]
Cc1ccc(OCC(=O)NC(C)c2ccccc2)cc1 (configuration not stated) 22.7% [at 0.005 µM, 100% = signal doubled over neutral wells]
CN(C)C(=O)COC(=O)c1cccnc1Nc1ccccc1F -17.2% [at 3.8 µM, 100% = signal doubled over neutral wells]
CN(C)N1C(N)=C(C#N)C(c2ccc(F)cc2)C2=C1CCCC2=O (configuration not stated) 30.5% [at 11 µM, 100% = signal doubled over neutral wells]
CN1CCC(N(C)S(=O)(=O)c2ccc(NC(=O)COc3cccc(Cl)c3)cc2)CC1 -15.6%
CCOC(=O)Nc1ccc2c(c1)Sc1ccccc1N2C(=O)CCN1CCOCC1 -19.4% [at 0.0016 µM, 100% = signal doubled over neutral wells]
O=C(N1CCOCC1)N1CCN(c2ccccn2)CC1 26.8% [at 1.2 µM, 100% = signal doubled over neutral wells]
CC(C)OCC(O)CN1CCC(Cc2ccccc2)CC1 (configuration not stated) -7.86% [at 0.005 µM, 100% = signal doubled over neutral wells]
COc1ccc(CNC(=O)c2cnn3c(C(F)F)cc(C)nc23)cc1 24.2%
CC(=O)N1CCN(c2nnc(-c3ccccc3)c3ccccc23)CC1 -13.9% [at 0.005 µM, 100% = signal doubled over neutral wells]
CCOC(=O)c1c(C)[nH]c(C(=O)COC(=O)c2cnccn2)c1C 27%
CCCCn1c(-c2ccncc2)nc2c1c(=O)[nH]c(=O)n2CC(C)C -13.3% [at 3.8 µM, 100% = signal doubled over neutral wells]
COc1cc(OC)c(OC)cc1/C=N/n1c(C)nc2ccccc2c1=O -20.7% [at 0.42 µM, 100% = signal doubled over neutral wells]
CCCc1cc(NCC2CCCO2)n2c(nc3ccccc32)c1C#N (configuration not stated) -13% [at 0.015 µM, 100% = signal doubled over neutral wells]
O=C(Cc1ccsc1)NNC(=O)c1ccccc1Cl -13.6%
O=C(NCc1ccco1)c1ccc2c(=O)n(CCC3=CCCCC3)c(=O)[nH]c2c1 -21.9%
Cc1cc2nc(-c3ccc(Cl)cc3)c(Cc3ccsc3)n2c(C)c1Br -39.9% [at 11 µM, 100% = signal doubled over neutral wells]
COc1ccc(C(=O)NCC(=O)OCC(=O)NC2CCCCCC2)cc1OC 19.5%
COc1ccc(C(=O)NCC(=O)OCC(=O)Nc2sccc2C#N)cc1OC 24.5%
COc1ccc2[nH]c3c(NCCCN4CCCC4=O)ncnc3c2c1 11.2% [at 1.2 µM, 100% = signal doubled over neutral wells]
Cc1ccc(S(=O)(=O)/N=C(/Nc2cccc(O)c2)c2ccccc2)cc1 48.6%
COc1cc(C(=O)Nc2cc(C(F)(F)F)ccc2N2CCOCC2)ccc1OCC(=O)N1CCOCC1 -13.6% [at 3.8 µM, 100% = signal doubled over neutral wells]
